In PubChem BioAssay (NCATS):
Several values for one entry are separate records, joined by “and”; a condition that tells them apart may be missing. Equal values may be shown once. Results filed as inconclusive are left out. Unmarked numbers belong to inactive results. The call rests on the fitted dose curve; in most records, active means well fitted cell-killing curve with a large enough effect in the repeat runs; inconclusive means weak or mixed curves; inactive means flat fitted curve, though single readings scatter.
On the % scale 0 is the no-effect control and ±100 the full control effect.

Assay: qHTS assay for small molecule agonists of the antioxidant response element (ARE) signaling pathway measured by Nrf2-dependant transcriptional activity - cell viability counter screen (AID 720653)
Details: ARE-bla HepG2 viability, CellTiter-Glo ATP luminescence, 16 h; hits give low values
From the text: National Center for Advancing Translational Sciences [NCATS] NIH Chemical Genomics Center [NCGC] U.S. Environmental Protection Agency [EPA] National Institutes of Environmental Health Sciences [NIEHS] National Toxicology Program [NTP] Assay Overview: Oxidative stress has been implicated in the pathogenesis of a variety of diseases ranging from cancer to neurodegeneration. The antioxidant response element (ARE) signaling pathway plays an important role in the amelioration of oxidative stress. The CellSensor ARE-bla HepG2 cell line (Invitrogen) can be used for analyzing the Nrf2/antioxidant response signaling pathway. Nrf2 (NF-E2-related factor 2) and Nrf1 are transcription factors that bind to AREs and activate these genes. The CellSensor ARE-bla HepG2 cell line contains a beta-lactamase reporter gene under control of the Antioxidant Response Element (ARE) stably integrated into HepG2 cells. The activation of the report gene under culture conditions can be detected by fluorescence intensity. The cytotoxicity of the compounds against the ARE-bla HepG2 cell line was quantified by measuring the intracellular ATP content.
Assay Protocol Summary: ARE-bla HepG2 cells were dispensed at 2,000 cells/5 ul/well in 1536-well black wall/clear bottom plates using a Multidrop Combi (ThermoFisher Scientific, Waltham, MA) dispenser. After the assay plates were incubated at 37C/5% CO2 for 5 hrs, 23 nL of compounds dissolved in DMSO, positive controls or DMSO only was transferred to the assay plate by a pintool work station (Kalypsys, San Diego, CA). The plates were incubated at 37C/5% CO2 for 16 hrs. After 1 uL of LiveBLAzer B/G FRET substrate was added using a Flying Reagent Dispenser (FRD) (Aurora Discovery, San Diego, CA), the assay plates were incubated at room temperature for 2 hrs. The fluorescence intensity was measured by an Envision (PerkinElmer, Shelton, CT) plate reader. Cell viability using CellTiter Glo viability assay (Promega, Madison, WI) was also measured by adding 4 ul/well of CellTiter-Glo reagent into the same assay plate using a FRD. After 30 min incubation at room temperature, the luminescence intensity in the plates was measured using a ViewLux (PerkinElmer) plate reader.
`Cc1cc(=O)[nH]c(=S)[nH]1` showed a max response of 1.24%.
In the case of `COc1ccc(O)cc1`, the max response is reported as -1.63%.
`Cc1cccc(Nc2ccccc2C(=O)O)c1C` gave a max response of -4.01%.
Work on `CC1CC(OC(=O)c2ccccc2O)CC(C)(C)C1` (stereo unspecified) yielded a max response of 0.684%.
`CC[N+](CC)(CC(=O)Nc1c(C)cccc1C)Cc1ccccc1` gave a max response of -0.181%.
Compound `CC(C)=CCC/C(C)=C/CO` has a max response of 4.56%.
Compound `CCCCCCCC(=O)OCC(COC(=O)CCCCCCC)OC(=O)CCCCCCC` has a max response of 1.9%.
With `C=CCNC(N)=S` the max response was 0.701%.
For `Nc1ccc(S(=O)(=O)c2ccc(N)cc2)cc1`, the max response was -3.28% and -10.9%.
Compound `CCCCCCCCCCCCCCCCCCO` has a max response of 2.19%.
For `CCN(CC)C(=O)c1cccc(C)c1`, the max response was -1.02% and 2.48%.
In the case of `CC(=O)Nc1ccc(C(=O)O)cc1`, the max response is reported as -5.69%.
For `Cc1cc(C)nc(NS(=O)(=O)c2ccc(N)cc2)n1`, the max response was -4.69% and 1.65%.
For `CC(=O)NS(=O)(=O)c1ccc(N)cc1`, the max response was -11.8%.
For `O=C(O)CCCCC1CCSS1` (stereo unspecified), the max response was 10.3% and -9.69%.
With `CC(=O)Nc1cccc(O)c1` the max response was 3.22%.
`CCCC(O)C(CC)CO` (stereo unspecified) gave a max response of 0.4%.
For `Cc1cc(O)cc(C)c1Cl`, the max response was 0.227%.
In the case of `OC[C@@H](O)[C@@H](O)[C@H](O)[C@H](O)CO`, the max response is reported as -1.54%.
Compound `CCCCCC(N)=O` has a max response of -1.07%.
For `COC(=O)c1ccc(O)cc1`, the max response was -3.37%.
With `CC(=O)OCC(COC(C)=O)OC(C)=O` the max response was -0.23% and 1.03%.
For `O=C(c1ccccc1)C(O)c1ccccc1` (stereo unspecified), the max response was -4.04% and -7.26%.
With `O=C(OOC(=O)c1ccccc1)c1ccccc1` the max response was -11.2%.
In the case of `CCCCOC(=O)c1ccc(N)cc1`, the max response is reported as -19.9%.
With `O=C1C(c2[nH]c3ccccc3c2O)=Nc2ccccc21` the max response was -0.733%.
`Cc1ccc(C(C)C)c(O)c1` showed a max response of -4.59%.
Compound `FC(F)(F)C(Cl)Br` (stereo unspecified) has a max response of -1.89%.
For `Cc1c(C(=O)NCCO)[n+](=O)c2ccccc2n1[O-]`, the max response was -7.99%.
In the case of `Cc1c(N(C)C)c(=O)n(-c2ccccc2)n1C`, the max response is reported as -0.437% and -7.96%.
For `CC(=O)Nc1ccccc1`, the max response was -3.41%.
